Among the data in PubChem BioAssay (EPA / NIEHS) are outcome and AC50 values, retold here.

Assay [1] in a line: ATG_CRE_CIS: Attagene CIS-FACTORIAL HepG2 Assay for human cAMP Responsive Element (CRE) binding protein 3 (AID 2282926). The following applies: HepG2 CRE cis-reporter, Attagene multiplexed mRNA; actives raise or lower the signal. Summed up:
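Liver-derived HepG2, transfected with a CRE-containing reporter panel, exposed 24 h; transcript levels sized and quantified by capillary electrophoresis of labelled amplicons; signal changes either way referenced to vehicle.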

Assay [2] has as its target CCAAT/enhancer-binding protein beta (Homo sapiens) (UniProt P17676). Description: ATG_C_EBP_CIS: Attagene CIS-FACTORIAL HepG2 Assay for human CCAAT/Enhancer Binding Protein (C/EBP) beta (AID 2282927). The following applies: HepG2 Attagene cis-factorial transcription factor reporter; actives raise or lower the signal. Summed up:
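Transiently transfected HepG2 (MRTU library, endogenous TF-driven promoters); 24 h dosing; total RNA → oligo(dT) RT → PCR → 6-FAM primer extension → HpaI digest → CE; fit bidirectionally vs DMSO.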

Assay [3] can be described thus: ATG_DR4_LXR_CIS: Attagene CIS-FACTORIAL HepG2 Assay for human Liver X Receptor (LXR), DR4 submotif (AID 2282929). The following applies: HepG2 Attagene DR4 cis-reporter, mRNA transcription; actives raise or lower the signal. Summed up: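 DR4 cis-reporter in HepG2, 24 h exposure. Detection: RT-PCR, 6-FAM labelling, CE fragment analysis. Endpoint fitted bidirectionally, DMSO = baseline.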

In assay [4] the target is Aryl hydrocarbon receptor (Homo sapiens) (UniProt P35869). Description: ATG_Ahr_CIS: Attagene CIS-FACTORIAL HepG2 Assay for human Aryl Hydrocarbon Receptor (Ahr) (AID 2282930). The settings on record: HepG2 AhR cis-factorial reporter transcription; actives raise or lower the signal. Put shortly: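 Read-out: reporter mRNA quantified by RT-PCR with fluorescent primer extension and capillary electrophoresis. Human HepG2 liver cells carried transfected cis-promoter reporter units and were exposed to chemical for 24 h; gain or loss fitted relative to DMSO.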

Assay [5] is described as follows: ATG_AP_1_CIS: Attagene CIS-FACTORIAL HepG2 Assay for human Activator Protein 1 (AP-1) (AID 2282931). The settings on record: HepG2 Attagene cis-factorial AP-1 reporter mRNA; actives raise or lower the signal. Summed up:
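Cis-regulated reporter units transiently expressed in HepG2 report endogenous transcription-factor activity. Signal: reporter mRNA at 24 h, via RT-PCR and fluorescent capillary electrophoresis. Endpoint derived by bidirectional fitting, DMSO as negative control.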

Assay [6] in a line: ATG_AP_2_CIS: Attagene CIS-FACTORIAL HepG2 Assay for human Activator Protein 2 (AP-2) (AID 2282932). The following applies: HepG2 AP-2 cis-reporter, Attagene transcription factor profiling; actives raise or lower the signal. Put shortly: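 Read-out: fluorescent reporter mRNA via RT-PCR and capillary electrophoresis, 24 h post-dose in transiently transfected HepG2. Endogenous factors drive cis-promoter reporters; gain or loss of signal fitted bidirectionally against DMSO.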

Assay [7] can be described thus: ATG_BRE_CIS: Attagene CIS-FACTORIAL HepG2 Assay for human Bone Morphogenetic Protein (BMP) Response Element (BRE) (AID 2282933). The settings on record: HepG2 BMP response element reporter, Attagene transcription factor profiling; actives raise or lower the signal. Summed up:
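HepG2 cells transiently transfected with multiplexed cis-element reporter units were dosed with chemical for 24 h. Reporter mRNA was measured by RT-PCR with fluorescent labelling, HpaI digestion and capillary electrophoresis; bidirectional fitting relative to DMSO.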

For assay [8], the target named is Retinoic acid receptor alpha (Homo sapiens) (UniProt P10276). Description: ATG_DR5_RAR_CIS: Attagene CIS-FACTORIAL HepG2 Assay for human Retinoic Acid Receptor Alpha (RARE), DR5 submotif (AID 2282934).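 For AC50: reporter responds to endogenous RAR alpha beta and gamma in HepG2 not RARA alone.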 The settings on record: HepG2 Attagene cis-factorial RARE DR5 reporter, mRNA; actives raise or lower the signal. Put shortly:
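Read-out: DR5-driven reporter transcript measured by RT-PCR, 6-FAM primer extension, HpaI digest and capillary electrophoresis. Human HepG2 liver cells carry transiently transfected cis-element reporter constructs; dosing lasts 24 h. Gain or loss of signal fitted against DMSO baseline.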

The target in assay [9] is Transcription factor E2F1 (Homo sapiens) (UniProt Q01094). Description: ATG_E2F_CIS: Attagene CIS-FACTORIAL HepG2 Assay for human E2F Transcription Factor 1 (AID 2282935). The following applies: HepG2 Attagene cis-reporter, E2F reporter RNA transcripts; actives raise or lower the signal. Put shortly:
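Transient MRTU transfection of HepG2; 24 h compound exposure; RNA → oligo(dT) RT → PCR → FAM label → HpaI cut → CE fluorescence. Gain/loss of signal fit against DMSO.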

The nature of assay [10]: ATG_E_Box_CIS: Attagene CIS-FACTORIAL HepG2 Assay for human Enhancer Box (E-box) (AID 2282936). The settings on record: HepG2 E-box cis-reporter transcription, actives raise or lower the signal. Put shortly:
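Transiently transfected HepG2, endogenous TF-driven reporters, 24 h dosing. Readout: RT-PCR plus capillary electrophoresis of fluorescent reporter fragments. Gain or loss of signal fitted bidirectionally against DMSO baseline.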

Assay [11] in a line: ATG_M_61_CIS: Attagene CIS-FACTORIAL HepG2 Assay for M61 Transcription Factor (Internal Marker) (AID 2282937). The settings on record: HepG2 Attagene CIS-FACTORIAL M61 internal marker reporter; actives raise or lower the signal. Put shortly:
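Background-control endpoint: HepG2 cells with cis-regulated reporter constructs, 24 h exposure, reporter mRNA detected via fluorescent primer extension and capillary electrophoresis; values from bidirectional fitting with DMSO baseline.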

A short description of assay [12]: ATG_EGR_CIS: Attagene CIS-FACTORIAL HepG2 Assay for human Early Growth Response 1 (EGR1) (AID 2282938). The following applies: HepG2 Attagene CIS-FACTORIAL EGR reporter mRNA; actives raise or lower the signal. Put shortly: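 Endpoint derived by bidirectional fitting versus DMSO vehicle. Method: cis-promoter reporter units transfected into HepG2, 24 h dosing, RNA isolation, RT-PCR with 6-FAM primer extension and HpaI digestion, then capillary electrophoresis fluorescence detection.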

Assay [13] can be described thus: ATG_Ets_CIS: Attagene CIS-FACTORIAL HepG2 Assay for human Erythroblast Transformation Specific (ETS) (AID 2282941). The settings on record: HepG2 ETS cis-reporter transcription, actives raise or lower the signal. Summed up: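 Endogenous transcription factor activity read as reporter mRNA via RT-PCR and capillary electrophoresis, with gain or loss fitted bidirectionally against DMSO. Human HepG2 liver cells, transiently transfected CIS reporter constructs, 24 h exposure.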

The target of assay [14] is Hepatocyte nuclear factor 3-beta (Homo sapiens) (UniProt Q9Y261). Description: ATG_FoxA2_CIS: Attagene CIS-FACTORIAL HepG2 Assay for human Forkhead box A2 (FOXA2) (AID 2282942). The following applies: HepG2 cis-reporter transcription factor activity, 24 h; actives raise or lower the signal. Summed up: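 Measured: reporter mRNA induction or loss in HepG2 transiently carrying multiple cis-regulated reporter units, 24 h after dosing. Quantified by RT-PCR plus capillary electrophoresis, normalised to DMSO.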

Assay [15] in a line: ATG_FoxO_CIS: Attagene CIS-FACTORIAL HepG2 Assay for human Forkhead box O (FoxO) (AID 2282943). The settings on record: HepG2 Attagene cis-reporter, FoxO element, mRNA; actives raise or lower the signal. Summed up:
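Read-out: fluorescence of 6-FAM-labelled reporter cDNA fragments resolved by capillary electrophoresis. Transiently transfected HepG2 cells were dosed for 24 h; activity fitted in both directions relative to DMSO controls.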

Assay [16] in a line: ATG_GATA_CIS: Attagene CIS-FACTORIAL HepG2 Assay for human GATA Binding Protein (AID 2282944). The following applies: HepG2 GATA cis-element reporter, Attagene multiplex mRNA; actives raise or lower the signal. Put shortly: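 HepG2 cells transiently transfected with multiplexed cis-element reporter units reflecting endogenous transcription factor activity; reporter mRNA measured after 24 h dosing by RT-PCR, 6-FAM labeling, HpaI digestion and capillary electrophoresis. Bidirectional fitting versus DMSO baseline.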

Assay [17] in a line: ATG_GLI_CIS: Attagene CIS-FACTORIAL HepG2 Assay for human Zinc Finger Protein GLI1 (AID 2282945). The following applies: HepG2, Attagene cis-factorial reporter mRNA, GLI element; actives raise or lower the signal. Summed up: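 Transiently transfected HepG2 cells report endogenous transcription factor activity via cis-element-driven reporter units. After 24 h compound exposure, reporter mRNA was measured by RT-PCR with capillary electrophoresis; bidirectional fitting against DMSO baseline.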

Assay [18] is described as follows: ATG_CMV_CIS: Attagene CIS-FACTORIAL HepG2 Assay for human CMV (Internal Marker) (AID 2282928).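 Note: endpoint acts as a background internal control marker rather than a target.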 The following applies: HepG2 CMV promoter reporter, transcription factor profiling; actives raise or lower the signal. Put shortly:
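Bidirectional fits against DMSO are applied to reporter mRNA, read by RT-PCR with capillary electrophoresis, from HepG2 cells exposed 24 h. The endpoint serves as an internal CMV background marker within the cis-factorial reporter panel.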

Assay [19] is described as follows: ATG_M_19_CIS: Attagene CIS-FACTORIAL HepG2 Assay for M19 Transcription Factor (Internal Marker) (AID 2282939). The following applies: HepG2 Attagene CIS-FACTORIAL M19 internal marker reporter; actives raise or lower the signal. Summed up:
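HepG2 cells transiently transfected with cis-regulated multiple reporter transcription units were dosed for 24 h; reporter mRNA was quantified by RT-PCR, 6-FAM primer-extension labelling, HpaI digestion and capillary electrophoresis, with bidirectional fitting against DMSO baseline.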

Assay [20] is described as follows: ATG_ERE_CIS: Attagene CIS-FACTORIAL HepG2 Assay for Estrogen Response Element (ERE) (AID 2282940). The settings on record: HepG2 ERE cis-reporter, Attagene RNA transcript; actives raise or lower the signal. Summed up: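 HepG2 cells transiently transfected with cis-promoter-driven multiplexed reporter transcription units report endogenous TF activity. After 24 h compound exposure, reporter mRNA is quantified by RT-PCR with capillary electrophoresis fluorescence; bidirectional fitting versus DMSO baseline.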

The AC50 is the midpoint of the concentration-response curve, whichever way the signal moves.

Structures are written as SMILES. The source made the active and inactive calls. Rule for the calls: active = hit-call score of the fitted dose curve at least 0.9, where 1 is the maximum; inactive = score below 0.9.

Transcription factor E2F1 (Homo sapiens), sequence (Q01094 whole entry, looked up): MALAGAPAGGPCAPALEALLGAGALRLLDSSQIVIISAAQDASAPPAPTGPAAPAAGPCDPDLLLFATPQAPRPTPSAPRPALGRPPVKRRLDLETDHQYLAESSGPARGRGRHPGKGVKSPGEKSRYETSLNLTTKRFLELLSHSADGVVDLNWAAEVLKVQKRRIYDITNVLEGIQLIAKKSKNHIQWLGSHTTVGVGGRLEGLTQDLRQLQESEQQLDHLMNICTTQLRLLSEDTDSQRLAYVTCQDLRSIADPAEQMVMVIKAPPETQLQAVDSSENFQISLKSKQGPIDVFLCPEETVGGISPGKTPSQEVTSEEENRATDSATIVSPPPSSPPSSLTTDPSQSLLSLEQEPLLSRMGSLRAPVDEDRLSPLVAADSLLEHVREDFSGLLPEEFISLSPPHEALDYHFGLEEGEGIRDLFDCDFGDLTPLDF
Aryl hydrocarbon receptor (Homo sapiens), sequence (P35869 whole entry, looked up): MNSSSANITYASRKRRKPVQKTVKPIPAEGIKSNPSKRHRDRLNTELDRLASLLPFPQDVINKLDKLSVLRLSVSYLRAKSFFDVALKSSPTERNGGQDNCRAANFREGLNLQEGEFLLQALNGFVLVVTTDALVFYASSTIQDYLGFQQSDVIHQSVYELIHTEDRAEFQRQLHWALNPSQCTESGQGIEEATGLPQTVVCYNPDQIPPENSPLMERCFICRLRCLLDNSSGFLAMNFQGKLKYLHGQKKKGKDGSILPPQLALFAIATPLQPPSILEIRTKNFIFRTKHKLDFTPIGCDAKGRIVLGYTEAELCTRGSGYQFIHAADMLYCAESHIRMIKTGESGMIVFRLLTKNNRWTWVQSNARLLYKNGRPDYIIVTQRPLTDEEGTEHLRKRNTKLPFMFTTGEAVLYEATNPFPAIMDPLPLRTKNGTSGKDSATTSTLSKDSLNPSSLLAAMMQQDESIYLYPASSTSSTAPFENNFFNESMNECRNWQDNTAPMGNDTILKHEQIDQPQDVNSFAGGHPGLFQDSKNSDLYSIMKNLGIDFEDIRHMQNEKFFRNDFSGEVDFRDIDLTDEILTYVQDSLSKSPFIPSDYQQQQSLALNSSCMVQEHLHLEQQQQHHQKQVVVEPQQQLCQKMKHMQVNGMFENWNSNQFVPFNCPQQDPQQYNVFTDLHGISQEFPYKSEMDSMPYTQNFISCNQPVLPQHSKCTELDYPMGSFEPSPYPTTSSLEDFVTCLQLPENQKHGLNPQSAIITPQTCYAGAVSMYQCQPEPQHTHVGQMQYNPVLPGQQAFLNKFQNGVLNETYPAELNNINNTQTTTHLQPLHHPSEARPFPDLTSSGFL
Hepatocyte nuclear factor 3-beta (Homo sapiens), sequence (Q9Y261 whole entry, looked up): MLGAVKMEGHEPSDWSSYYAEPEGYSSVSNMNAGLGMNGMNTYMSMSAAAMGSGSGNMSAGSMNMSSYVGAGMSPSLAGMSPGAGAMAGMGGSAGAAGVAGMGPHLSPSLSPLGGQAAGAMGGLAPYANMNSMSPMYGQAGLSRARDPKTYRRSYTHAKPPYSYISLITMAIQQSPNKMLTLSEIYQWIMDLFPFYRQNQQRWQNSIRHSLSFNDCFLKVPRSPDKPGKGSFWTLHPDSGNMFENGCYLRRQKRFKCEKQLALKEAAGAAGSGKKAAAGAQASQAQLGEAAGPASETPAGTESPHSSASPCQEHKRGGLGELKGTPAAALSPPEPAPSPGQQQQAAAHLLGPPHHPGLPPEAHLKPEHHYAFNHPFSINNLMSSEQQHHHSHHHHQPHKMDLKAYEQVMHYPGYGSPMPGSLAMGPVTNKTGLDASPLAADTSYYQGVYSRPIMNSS
Retinoic acid receptor alpha (Homo sapiens), sequence (P10276 whole entry, looked up): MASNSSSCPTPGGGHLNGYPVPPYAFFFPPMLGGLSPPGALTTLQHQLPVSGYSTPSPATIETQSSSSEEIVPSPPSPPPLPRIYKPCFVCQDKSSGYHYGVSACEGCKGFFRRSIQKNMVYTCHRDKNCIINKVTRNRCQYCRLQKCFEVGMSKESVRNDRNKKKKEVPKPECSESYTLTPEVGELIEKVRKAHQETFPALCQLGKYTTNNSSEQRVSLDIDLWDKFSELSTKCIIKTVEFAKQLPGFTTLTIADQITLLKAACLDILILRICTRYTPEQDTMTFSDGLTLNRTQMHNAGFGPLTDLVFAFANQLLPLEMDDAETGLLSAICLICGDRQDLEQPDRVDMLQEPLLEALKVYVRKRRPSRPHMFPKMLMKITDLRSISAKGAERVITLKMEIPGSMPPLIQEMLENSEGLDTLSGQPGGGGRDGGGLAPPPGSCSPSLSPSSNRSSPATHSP
CCAAT/enhancer-binding protein beta (Homo sapiens), sequence (P17676 whole entry, looked up): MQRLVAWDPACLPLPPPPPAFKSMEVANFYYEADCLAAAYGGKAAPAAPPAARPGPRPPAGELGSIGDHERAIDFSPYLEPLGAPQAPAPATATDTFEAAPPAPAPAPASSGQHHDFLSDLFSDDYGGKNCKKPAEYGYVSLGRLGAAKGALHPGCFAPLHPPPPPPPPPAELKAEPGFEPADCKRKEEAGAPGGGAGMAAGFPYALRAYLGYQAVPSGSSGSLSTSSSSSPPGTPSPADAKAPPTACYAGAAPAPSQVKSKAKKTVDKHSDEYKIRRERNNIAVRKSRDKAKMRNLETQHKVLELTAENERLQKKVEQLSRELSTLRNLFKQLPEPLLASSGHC

Regarding `CC(=O)CC(=O)Nc1ccccc1`, the compound was classed as inactive in assay [1], in assay [2], in assay [3], in assay [4], in assay [5] and in [6]. In addition, the compound was called inactive in assay [7], in assay [8], in [9], in assay [10], in assay [11] and in [12]. Also, the compound was classed as inactive in assay [13], in [14], in [15], in assay [16] and in assay [17].

For `CN1C(=O)c2ccccc2C1=O`, the call in [1], in assay [2], in [18], in assay [4], in assay [6] and in assay [7] was inactive. Also, the outcome in [8], in assay [10], in [11], in [12], in assay [19] and in assay [13] was inactive. Besides, the compound was classed as inactive in [14], in assay [15], in assay [16] and in assay [17].

For `C=C(C)C(=O)OCCOCCOCCOCCOC(=O)C(=C)C`, the compound was classed as inactive in assay [1], in assay [2], in assay [3], in assay [4], in assay [5] and in assay [6]. For the same compound, the outcome in assay [7], in assay [8], in assay [10], in [11], in assay [12] and in [19] was inactive. Also, the call in assay [13], in [14], in [15], in assay [16] and in assay [17] was inactive.

Take `O=C(CC(=O)c1ccccc1)c1ccccc1`: the AC50 was 51.1 µM (active) in assay [1]; 70.4 µM (active) in assay [2]; 25.9 µM (active) in assay [4]; 80.1 µM (active) in assay [5]; 62.5 µM (active) in assay [8]; 42.5 µM (active) in [10]. Moreover, the values for the AC50 in assay [12], in assay [16] and in assay [17] were 100 µM (active), 171 µM (active) and 157 µM (active), respectively. Also, the compound was called inactive in [3], in assay [6], in [9], in assay [11], in assay [19] and in assay [13]. In addition, the call in assay [14] and in [15] was inactive.

For `NCCNc1cccc2ccccc12`, the AC50 in assay [1] was 170 µM (active); in [2] it was 169 µM (active); in [4], 7.19 µM (active); in [6], 100 µM (active); in assay [10], 176 µM (active); in assay [12], 141 µM (active). Further, the result in assay [3], in assay [7], in assay [8], in assay [9], in [11] and in [19] was inactive. The compound was classed as inactive in assay [13], in assay [14], in assay [15], in assay [16] and in [17].

`CCC(=O)OCCOc1ccccc1`: the call in [1], in [2], in [18], in assay [4], in assay [6] and in assay [7] was inactive. Also, the result in [8], in assay [9], in assay [10], in assay [11], in assay [12] and in [20] was inactive. In addition, the call in assay [13], in assay [14], in assay [15], in [16] and in [17] was inactive.

Turning to `O=C(O)COCC(=O)O`, the outcome in assay [1], in assay [2], in assay [3], in [4], in assay [5] and in assay [6] was inactive. Further, the compound was classed as inactive in assay [7], in assay [8], in assay [9], in [10], in assay [11] and in assay [12]. The compound was called inactive in assay [19], in assay [13], in [14], in [15], in assay [16] and in assay [17].

On to `CC(=O)O[C@H]1C[C@@H]2CC[C@@]1(C)C2(C)C`, for which the compound was classed as inactive in [1], in assay [2], in assay [3], in assay [4], in [5] and in assay [6]. The outcome in [7], in assay [8], in assay [9], in assay [10], in assay [11] and in assay [12] was inactive. In addition, the result in assay [19], in assay [13], in assay [14], in assay [16] and in assay [17] was inactive.
